Source: PubChem BioAssay AID1159580 (chemical genetic matrix, 2015)
In all, about 5,500 compounds went through this assay and about 2,000 (36%) were called active. Another 18% or so got no clear call; they are omitted. Rule as the data show it: active = normalized growth mostly below about 0.91 (no sharp cut-off); inconclusive = no clear call, values can overlap the other calls; inactive = mostly above about 0.92. Some of the results follow.

Assay: chemical genetic growth profiling, strain panel (AID 1159580);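 also: tested at 20 µM; growth read once vehicle control cultures reached saturation at 30 °C; 1 = growth at the plate median or of vehicle wells; lower values mean less growth of the strain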
Details: growth OD

Measured: normalized growth

CCOC(=O)CC(SP(=S)(OC)OC)C(=O)OCC (stereo unspecified)
inactive: S. cerevisiae deletion strains, locus YAL013W, strain DEP1, stronger effect = lower value 1.02 | S. cerevisiae deletion strains, locus YBR021W, strain FUR4, stronger effect = lower value 1.01 | S. cerevisiae deletion strains, locus YBR229C, strain ROT2, stronger effect = lower value 1.01 | S. cerevisiae deletion strains, locus YCL029C, strain bik1, stronger effect = lower value 1.01 | S. cerevisiae deletion strains, locus YDL035C, strain GPR1, stronger effect = lower value 1.02 | S. cerevisiae deletion strains, locus YDL074C, strain BRE1, stronger effect = lower value 0.996 | S. cerevisiae deletion strains, locus YDL101C, strain DUN1, stronger effect = lower value 1 | S. cerevisiae deletion strains, locus YDL134C, strain PPH21, stronger effect = lower value 1.01 | S. cerevisiae deletion strains, locus YDL185W, strain tfp1, stronger effect = lower value 1.02 | S. cerevisiae deletion strains, locus YDL192W, strain arf1, stronger effect = lower value 1 | S. cerevisiae deletion strains, locus YDR101C, strain arx1, stronger effect = lower value 0.998 | S. cerevisiae deletion strains, locus YDR150W, strain NUM1, stronger effect = lower value 0.996 | S. cerevisiae deletion strains, locus YDR162C, strain NBP2, stronger effect = lower value 1.01 | S. cerevisiae deletion strains, locus YDR318W, strain mcm21, stronger effect = lower value 1.02 | S. cerevisiae deletion strains, locus YDR388W, stronger effect = lower value 1.01 | S. cerevisiae deletion strains, locus YDR502C, strain sam2, stronger effect = lower value 0.998 | S. cerevisiae deletion strains, locus YEL061C, strain CIN8, stronger effect = lower value 1.01 | S. cerevisiae deletion strains, locus YER110C, stronger effect = lower value 1.01 | S. cerevisiae deletion strains, locus YER155C, strain BEM2, stronger effect = lower value 1.02 | S. cerevisiae deletion strains, locus YER167W, strain BCK2, stronger effect = lower value 1.02 | S. cerevisiae deletion strains, locus YGL078C, strain dbp3, stronger effect = lower value 0.998 | S. cerevisiae deletion strains, locus YGL086W, strain mad1, stronger effect = lower value 1 | S. cerevisiae deletion strains, locus YGL248W, strain PDE1, stronger effect = lower value 1.01 | S. cerevisiae deletion strains, locus YGR078C, strain PAC10, stronger effect = lower value 1.01 | S. cerevisiae deletion strains, locus YGR135W, strain pre9, stronger effect = lower value 0.994 | S. cerevisiae deletion strains, locus YGR229C, strain SMI1, stronger effect = lower value 1.02 | S. cerevisiae deletion strains, locus YGR252W, strain gcn5, stronger effect = lower value 1 | S. cerevisiae deletion strains, locus YHR030C, strain SLT2, stronger effect = lower value 1.02 | S. cerevisiae deletion strains, locus YHR079C, strain IRE1 (second series), stronger effect = lower value 1.01 | S. cerevisiae deletion strains, locus YHR094C, strain hxt1, stronger effect = lower value 1.01 | S. cerevisiae deletion strains, locus YHR129C, strain ARP1, stronger effect = lower value 1.02 | S. cerevisiae deletion strains, locus YHR200W, strain rpn10, stronger effect = lower value 1.01 | S. cerevisiae deletion strains, locus YIL066C, strain RNR3, stronger effect = lower value 1.04 | S. cerevisiae deletion strains, locus YIL073C, strain SPO22, stronger effect = lower value 1.09 | S. cerevisiae deletion strains, locus YIL125W, strain kgd1, stronger effect = lower value 0.998 | S. cerevisiae deletion strains, locus YIR030C, strain dcg1, stronger effect = lower value 1 | S. cerevisiae deletion strains, locus YJL095W, strain BCK1, stronger effect = lower value 1.02 | S. cerevisiae deletion strains, locus YJL134W, strain LCB3, stronger effect = lower value 1.01 | S. cerevisiae deletion strains, locus YJL168C, strain set2, stronger effect = lower value 1.01 | S. cerevisiae deletion strains, locus YJL187C, strain SWE1 (second series), stronger effect = lower value 1.01 | S. cerevisiae deletion strains, locus YJR043C, strain POL32, stronger effect = lower value 1.01 | S. cerevisiae deletion strains, locus YJR075W, strain HOC1, stronger effect = lower value 1.01 | S. cerevisiae deletion strains, locus YKL009W, strain mrt4, stronger effect = lower value 1.01 | S. cerevisiae deletion strains, locus YKL068W, stronger effect = lower value 1.01 | S. cerevisiae deletion strains, locus YKL085W, strain MDH1 (second series), stronger effect = lower value 1.01 | S. cerevisiae deletion strains, locus YKL085W, strain MDH1, stronger effect = lower value 1.01 | S. cerevisiae deletion strains, locus YKL190W, strain CNB1, stronger effect = lower value 1.01 | S. cerevisiae deletion strains, locus YKR001C, strain vps1, stronger effect = lower value 1.02 | S. cerevisiae deletion strains, locus YLR039C, strain RIC1, stronger effect = lower value 1.06 | S. cerevisiae deletion strains, locus YLR058C, strain SHM2, stronger effect = lower value 1.02 | S. cerevisiae deletion strains, locus YLR102C, strain apc9, stronger effect = lower value 1.01 | S. cerevisiae deletion strains, locus YLR262C, strain YPT6, stronger effect = lower value 1.04 | S. cerevisiae deletion strains, locus YLR268W, strain sec22, stronger effect = lower value 0.997 | S. cerevisiae deletion strains, locus YLR330W, strain CHS5, stronger effect = lower value 1.01 | S. cerevisiae deletion strains, locus YLR342W, strain FKS1 (second series), stronger effect = lower value 1.07 | S. cerevisiae deletion strains, locus YLR371W, strain rom2, stronger effect = lower value 1.01 | S. cerevisiae deletion strains, locus YLR418C, strain cdc73, stronger effect = lower value 0.988 | S. cerevisiae deletion strains, locus YML016C, strain PPZ1, stronger effect = lower value 1.01 | S. cerevisiae deletion strains, locus YML032C, strain rad52, stronger effect = lower value 1 | S. cerevisiae deletion strains, locus YML124C, strain tub3, stronger effect = lower value 1.01 | S. cerevisiae deletion strains, locus YMR078C, strain ctf18, stronger effect = lower value 1.02 | S. cerevisiae deletion strains, locus YMR223W, strain ubp8, stronger effect = lower value 1.01 | S. cerevisiae deletion strains, locus YMR263W, strain SAP30, stronger effect = lower value 1.01 | S. cerevisiae deletion strains, locus YMR307W, strain GAS1, stronger effect = lower value 1.05 | S. cerevisiae deletion strains, locus YNL067W, strain RPL9B, stronger effect = lower value 0.998 | S. cerevisiae deletion strains, locus YNL128W, strain TEP1, stronger effect = lower value 1 | S. cerevisiae deletion strains, locus YNL153C, strain GIM3, stronger effect = lower value 1.01 | S. cerevisiae deletion strains, locus YNL233W, strain BNI4, stronger effect = lower value 1 | S. cerevisiae deletion strains, locus YNL250W, strain rad50, stronger effect = lower value 1.01 | S. cerevisiae deletion strains, locus YNL271C, strain bni1, stronger effect = lower value 1.02 | S. cerevisiae deletion strains, locus YNL298W, strain CLA4, stronger effect = lower value 1.02 | S. cerevisiae deletion strains, locus YNL307C, strain MCK1, stronger effect = lower value 1.02 | S. cerevisiae deletion strains, locus YNL322C, strain KRE1, stronger effect = lower value 1.01 | S. cerevisiae deletion strains, locus YNR052C, strain pop2, stronger effect = lower value 1 | S. cerevisiae deletion strains, locus YOL006C, strain TOP1, stronger effect = lower value 1.02 | S. cerevisiae deletion strains, locus YOL012C, strain htz1 0.831 | S. cerevisiae deletion strains, locus YOL147C, strain pex11, stronger effect = lower value 1.01 | S. cerevisiae deletion strains, locus YOR061W, strain CKA2, stronger effect = lower value 1 | S. cerevisiae deletion strains, locus YOR069W, strain VPS5, stronger effect = lower value 1.01 | S. cerevisiae deletion strains, locus YOR136W, strain idh2, stronger effect = lower value 1 | S. cerevisiae deletion strains, locus YOR144C, strain elg1, stronger effect = lower value 1 | S. cerevisiae deletion strains, locus YOR184W, strain ser1, stronger effect = lower value 1.02 | S. cerevisiae deletion strains, locus YOR316C, strain cot1, stronger effect = lower value 1 | S. cerevisiae deletion strains, locus YPL055C, strain LGE1, stronger effect = lower value 1 | S. cerevisiae deletion strains, locus YPL241C, strain CIN2, stronger effect = lower value 1.01 | S. cerevisiae deletion strains, locus YPR119W, strain clb2, stronger effect = lower value 1 | S. cerevisiae deletion strains, locus YPR141C, strain kar3, stronger effect = lower value 1 | S. cerevisiae deletion strains, locus YPR163C, strain tif3, stronger effect = lower value 1.01 | S. cerevisiae deletion strains, locus YPR167C, strain met16, stronger effect = lower value 1.01 | S. cerevisiae deletion strains, strain wtn01, stronger effect = lower value 0.996 | S. cerevisiae strains, strain wild type, stronger effect = lower value 1.01
